PubChem BioAssay AID1825 (The Scripps Research Institute Molecular Screening Center, 2009)
Hit rate of the full screen: of about 290,000 compounds, about 2,300 (0.79%) were called active. Cut-off read from the data, not from the text of the source: active = inhibition above about 22%; inactive = the rest. The full list was thinned out, with actives kept by preference.

assay: IEC-6 cell viability reduction – luminescence, cytotoxicity control for KLF5 inhibitor project, primary screen (AID 1825); conditions: IEC-6 cytotoxicity, at 5 µM, active compounds read high;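 note: 0% = plate median of test compound wells and 100% = cytotoxic reference compound wells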

Compound | inhibition
COc1ccc(Nc2cc(Cl)ccc2C(=O)O)cn1 | -1.3% (inactive)
COc1ccc(NC(=O)c2cc(-c3ccc(C)cc3)on2)cc1 | 2.3% (inactive)
COc1ccc(Nc2cc(=O)oc3ccccc23)cc1 | 46.4% (active)
COC(=O)CNC(=O)c1ccccc1F | -2.1% (inactive)
CCCCCCn1c(CN2CCCCC2)nc2c1c(=O)n(C)c(=O)n2C | -2.7% (inactive)
CCOC(=O)CSC1=C(C#N)C(c2sccc2C)CC(=O)N1 (stereo not drawn) | 81.1% (active)
O=C1NC(Nc2nc3ccccc3s2)(C(F)(F)F)C(=O)N1C1CCCCC1 (stereo not drawn) | 28.2% (active)
Cc1cccc(NC(=O)C(C)SCc2ccccc2)c1 (stereo not drawn) | 0.6% (inactive)
O=C(Cc1cccs1)Nc1ccc([N+](=O)[O-])cc1 | -0.5% (inactive)
COCCNc1cc(-c2ccccc2)nc2cc(-c3cccc(F)c3)nn12 | 2.5% (inactive)
Cn1nccc1C(=O)NC1CCCc2c1cnn2-c1ccccc1F (stereo not drawn) | 25.7% (active)
CC(=O)NCCc1ccc(S(=O)(=O)Nc2ccc(C)c(S(=O)(=O)N3CCOCC3)c2)cc1 | 2.5% (inactive)
CN1C(=O)[C@H]2[C@@H](C3CC3)N3C(=O)CN(Cc4ccccc4)C(=O)[C@@]3(C)[C@H]2C1=O | -1.7% (inactive)
Fc1ccc2[nH]c3c(N4CCN(Cc5ccc6c(c5)OCO6)CC4)ncnc3c2c1 | 19.7% (inactive)
CN(C(=O)CN1C(=O)S/C(=C\c2ccccc2F)C1=O)C1CCS(=O)(=O)C1 (stereo not drawn) | -4.8% (inactive)
COc1cc(Br)c(-c2sc(Nc3ccccc3)n[n+]2-c2ccccc2)cc1OC | -5.7% (inactive)
O=C(NCCOc1cccnc1)c1ccc(OC2CCN(Cc3ccccn3)CC2)cc1 | 99.8% (active)
COc1ccc(C2CC(=O)Nc3cc(C)c(C)cc32)c(OC)c1OC (stereo not drawn) | 1.9% (inactive)
O=C(Nc1ccccc1Cl)Nc1cccc2cccnc12 | 3.4% (inactive)
Cc1cccc2sc(N(CCCN(C)C)C(=O)CCS(=O)(=O)c3ccccc3)nc12 | 11.3% (inactive)
CCc1ccccc1NC(=S)Nc1cc(OC)c(NC(=O)C(C)C)cc1OC | -1.1% (inactive)
CCCC(=O)Nc1nc2ccc(NC(=O)c3c(F)c(F)c(OC)c(F)c3F)cc2s1 | 76.8% (active)
CCOC(=O)c1[nH]c2c(c1-c1ccccc1)C(=O)CC(c1ccc(Cl)cc1)C2 (stereo not drawn) | 2% (inactive)
CCOc1ccc(NC(=O)CCC(=O)NNC(=O)NC2CCCCC2)cc1 | -7.2% (inactive)
Cc1ccc(NS(=O)(=O)c2ccc(C(C)(C)C)cc2)cn1 | -0.9% (inactive)
Cc1cccc(NC(=S)NC(=O)c2ccc(Br)o2)c1 | 1.6% (inactive)
Cc1cccc(Nc2nc(-c3ccccc3)cs2)n1 | 5.9% (inactive)
O=C(c1cc2sccc2n1Cc1ccc(F)cc1)N1CCc2ccccc21 | 1.8% (inactive)
